Most compounds without a hit are left out; they make up all but 4.6% or so of the library.
HIF-2a inh: HIF-2a reporter inhibitors, primary screen, luminescence, 786-0 RCC cells; 786-0 RCC cells HIF-2a reporter, luciferase luminescence, overnight; inhibition, % at 18.8 µM; 360,000 compounds, 0.72% hits;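 active = inhibition of the luminescence signal of 40% or more relative to plate controls, in a single-dose primary screen at 18.75 µM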
Mdm2 MdmX PPI: inhibitors of human Mdm2-MdmX association, primary screen, cell-based, luminescence, split luciferase, SaOS-2, uHTS | Protein Mdm4 (Homo sapiens) + E3 ubiquitin-protein ligase Mdm2 (Homo sapiens), … | inhibition, % at 8 µM | SaOS-2 split-luciferase Mdm2/MdmX complementation | 330,000 compounds, 3% hits;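 active = inhibition of at least 50% at 8 µM in the primary screen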
CF NFkB block: inhibitors of PAF-induced NF-kB signaling, primary screen, cell-based, GFP fluorescence, uHTS | KKLEB NF-kB-GFP reporter, GFP fluorescence overnight | inhibition, % at 5 µM | 360,000 compounds, 0.86% hits | AID 588850, 2011;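 active = at least 50% inhibition at 5 µM, scaled per plate between neutral and stimulator controls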;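 note: PAF is a Pseudomonas aeruginosa culture filtrate used as stimulus; plate controls were PAF-stimulated DMSO wells for no effect and unstimulated DMSO wells for full effect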
Peg3 promoter: Peg3 promoter-driven luciferase inhibitors, primary screen, cell-based, HeLa, luciferase luminescence. HeLa PEG-Prom luciferase reporter, overnight. inhibition, % at 20 µM. 360,000 compounds, 1.7% hits. AID 588405, 2011;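 active = inhibition of at least 50% at 20 µM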
ABHD5-PLIN5 inh: ABHD5-PLIN5 interaction inhibitors, primary screen, cell lysate, split luciferase complementation, luminescence | Perilipin-5 (Homo sapiens) + 1-acylglycerol-3-phosphate O-acyltransferase ABHD5 (Homo … | Split G. princeps luciferase complementation, 4 h | inhibition, % at 4 µM | 360,000 compounds, 0.78% hits;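 active = inhibition above the mean inhibition across every tested compound plus 3 SD, cut at about 22% in these data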;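 note: 0% = DMSO only wells and the 100% control is not disclosed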
KKLEB tox: cytotoxicity in KKLEB CF airway cells, primary screen, cytotoxicity control for CF NF-kB inhibitor project, cell-based, uHTS, fluorescence assay plates; KKLEB CF airway cells viability, ATPlite luminescence, overnight; active compounds read low; cells stimulated with P. aeruginosa culture filtrate; activity change (cytotoxicity), % at 5 µM; 360,000 compounds, 0.36% hits; AID 602141, 2011;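 active = corrected activity change at or below -50% at 5 µM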
Mdm2-MdmX conf: Mdm2-MdmX complex disruptors, retested hits, confirmation, luminescence, single concentration; 10,000 compounds, 55% hits; inhibition, % at 8 µM; Mdm2-MdmX binding, luminescent assay; shares compounds with Mdm2 MdmX PPI; in the data active = inhibition above about 40%
FLuc counter: full-length luciferase signal inhibition, confirmation, counter-screen for Mdm2/MdmX interaction inhibitor project, cell-based, single concentration, SaOS-2 | shares compounds with Mdm2 MdmX PPI | SaOS-2 full-length luciferase counterscreen, luminescence | inhibition, % at 8 µM | 6,200 compounds, 77% hits;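 active = mean inhibition at 8 µM reaching about 37%, which flags the compound as non-specific, limit read from the data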;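 note: p53-null SaOS-2 cells with luciferase driven by a doxycycline-inducible promoter; compound on cells about two nights before reading with doxycycline added after day one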
* marks the source's active call; other numbers are inactive results; x = no result shown.

SMILES	HIF-2a inh	Mdm2 MdmX PPI	CF NFkB block	Peg3 promoter	ABHD5-PLIN5 inh	KKLEB tox	Mdm2-MdmX conf	FLuc counter
COc1ccc(C(SCC(NC(=O)OCc2ccccc2)C(=O)O)c2ccc(OC)cc2)cc1 (configuration not stated)	-41	x	-7	-12	0	0	x	x
CCOC(=O)CNC(=O)N1Cc2cc(N3CCOCC3)ccc2-n2nncc2C1	8	x	-15	15	3	-8	x	x
COC(=O)C1=C(c2ccccc2OCc2ccccc2)C[C@@H]2CC[C@H]1N2C(=O)NC1CCN(Cc2ccccc2)CC1	1	51*	8	17	4	-4	18	x
O=[N+]([O-])c1ccc(N2CCOCC2)c2cccnc12	11	21	7	18	3	-5	x	x
O=C(C1CCCCC1)N1Cc2ccccc2-n2nncc2C1	-2	x	0	-13	-3	-8	x	x
CCCCCC(=O)N[C@@H](c1ccccc1)[C@@H](O)C(=O)O[C@H]1C[C@@]2(O)[C@@H](OC(=O)c3ccccc3)C3[C@](C)(C(=O)[C@H](O)C(=C1C)C2(C)C)[C@@H](OC1OCC(O)C(O)C1O)C[C@H]1OC[C@@]31OC(C)=O (some centres not stated)	10	57*	7	23	8	-8	60*	52*
C[C@]12C[C@H](O)[C@@H](O)CC1=CCC1C2CC[C@@]2(C)C1CC[C@@H]2O (some centres not stated)	-2	14	3	2	-2	-15	x	x
CC(=O)O[C@@H]1/C=C/[C@](C)(O)C[C@@H](C)C/C=C/[C@H]2[C@@H]3O[C@]3(C)[C@@H](C)[C@H]3[C@H](Cc4ccccc4)NC(=O)[C@@]312	-43	78*	55*	39	4	-53*	51*	42*
COc1cc(/C=C/c2nc3ccccc3c(=O)n2-c2ccccc2O)ccc1O	-8	69*	-57	-13	4	14	18	x
O=[N+]([O-])NC1=NCCN1Cc1ccc(Cl)nc1	8	44	13	18	-11	0	x	x
CCCN1CCC[C@@H](c2cccc(O)c2)C1	13	-30	11	2	3	16	x	x
CCOC(=O)[C@]12Cc3cc(Cl)ccc3[C@H]1N(C)C(=O)c1ccccc12	18	x	x	x	-4	x	x	x
COC(=O)C1=C(c2cccc(OCc3ccccc3)c2)C[C@@H]2CC[C@H]1N2C(=O)NC1CCN(Cc2ccccc2)CC1	-22	61*	26	46	-1	-10	40*	71*
COC(=O)C1=C(c2cc3ccccc3s2)C[C@@H]2CC[C@H]1N2C(=O)NCc1ccc(C(F)(F)F)cc1	24	57*	5	38	-13	-17	18	x
O=C(COc1ccc2ccc(=O)oc2c1)N1CCC(C(=O)O)(c2ccccc2)CC1	8	-7	1	7	0	4	x	x
Fc1ccc(C(OCCN2CCN(CCCc3ccccc3)CC2)c2ccc(F)cc2)cc1	-7	83*	21	67*	3	-25	59*	30
CCOC(=O)[C@]12Cc3cc4ccccc4cc3[C@H]1N(Cc1ccccc1)C(=O)c1ccccc12	36	x	x	x	16	x	x	x
CC(=O)O[C@@]12CO[C@@H]1C[C@@H](O)[C@@]1(C)C(=O)[C@H](O)C3=C(C)[C@@H](OC(=O)[C@H](O)[C@@H](NC(=O)c4ccccc4)c4ccccc4)C[C@@](O)([C@@H](OC(=O)c4ccccc4)C12)C3(C)C (some centres not stated)	22	51*	23	17	3	-22	61*	48*
CCN1CCN(c2ncnc3ccc(Br)cc23)CC1	28	62*	49	13	1	-11	62*	42*
Cc1ccccc1-n1c(/C=C/c2ccccn2)nc2ccccc2c1=O	35	58*	2	28	13	4	35	67*
Nc1ncn[nH]1	9	4	7	13	-1	8	x	x
CC(C)(O)C1C2OC(=O)C1C1(O)CC3OC34C(=O)OC2C14C (configuration not stated)	-9	x	-41	-2	-3	9	x	x
c1ccc(CCCN2CCN(CCOC(c3ccccc3)c3ccccc3)CC2)cc1	-5	50*	-4	26	0	-9	34	80*
COc1cc2c(cc1OC)-c1c(OC)c(OC)c(OC)c3ccnc(c13)C2=O	x	72*	x	x	x	x	44*	24
Cc1ccc(OC(F)F)c(N2C(=O)C3C4CCC(O4)C3C2=O)c1 (configuration not stated)	16	10	-8	9	-7	4	x	x
SMILES	HIF-2a inh	Mdm2 MdmX PPI	CF NFkB block	Peg3 promoter	ABHD5-PLIN5 inh	KKLEB tox	Mdm2-MdmX conf	FLuc counter
CC(C)(O)[C@H]1O[C@H]2CC[C@@]3(C)[C@@](O)(CC[C@H]4Cc5c([nH]c6ccccc56)[C@@]43C)C2=CC1=O	x	62*	x	x	x	x	50*	77*
COC(=O)[C@@H]1C[C@H]1[C@@H](NP(=O)(c1ccccc1)c1ccccc1)c1ccccc1	-64	56*	-96	-27	-10	-6	40*	63*
N#CC(C#N)=C(N)c1cccnc1	5	55*	-3	22	-2	0	-24	x
COc1ccc(-c2nc3ccc(C(=O)N4CCC5(CC4)OCCO5)cc3nc2-c2ccc(OC)cc2)cc1	10	1	-8	14	15	-4	x	x
N=C1c2ccccc2CN1c1ccc(F)c([N+](=O)[O-])c1	7	53*	26	1	2	-11	30	x
O=c1[nH]c(O)c(N=Nc2ccc3c(c2)OCCO3)c(=O)[nH]1	39	58*	2	-32	3	-6	68*	78*
C[C@H](CO)N1C[C@H](C)[C@H](CN(C)C(=O)Oc2ccccc2)OCc2cnnn2CCCC1=O	8	x	-12	-7	6	10	x	x
COc1ccc(-c2ccc3n2Cc2cnnn2-c2ccccc2-3)cc1	-150	x	12	-136	6	-3	x	x
C[C@]12CCC3C(CC[C@H]4C[C@@H](O)CC[C@]34C)C1C[C@H](Br)[C@@H]2O (some centres not stated)	-3	10	3	2	2	6	x	x

Bioassay records deposited in PubChem BioAssay by several laboratories.
